# Experimental data taken from PubChem BioAssay (EPA / NIEHS).
# Results filed as inconclusive are left out. The source made the active and inactive calls. How the source made its calls: active means hit-call score of the fitted dose curve at least 0.9, where 1 is the maximum; inconclusive means response in the unintended direction; inactive means score below 0.9.
# Key:
# [1] = target: human Acid Phosphatase 1 (ACP1), ACP1 (gene 52) (UniProt P24666); assay: NVS_ENZ_hACP1: NovaScreen (NVS) Enzymatic Assay for human Acid Phosphatase 1 (ACP1) (AID 2283136)
# Sequence of human Acid Phosphatase 1 (ACP1), ACP1 (gene 52) (P24666 whole entry, looked up): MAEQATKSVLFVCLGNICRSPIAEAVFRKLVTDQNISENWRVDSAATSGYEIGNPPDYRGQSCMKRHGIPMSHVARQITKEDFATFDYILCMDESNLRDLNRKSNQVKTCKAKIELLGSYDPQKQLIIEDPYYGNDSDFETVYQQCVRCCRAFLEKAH
# In short: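 Cell-free fluorescence read-out of phosphatase activity, substrate and product separated by mobility shift, taken 1.5 h after compound addition; protein produced in Sf9. Single 25 uM duplicate screen, followed by concentration series for actives, scored as signal loss relative to DMSO.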
# [2] = target: human Aurora Kinase A - serine/threonine-protein Kinase 6 (AurA), AURKA (gene 6790) (UniProt O14965); assay: NVS_ENZ_hAurA: NovaScreen (NVS) Enzymatic Assay for human Aurora Kinase A - serine/threonine-protein Kinase 6 (AurA) (AID 2283142)
# Sequence of human Aurora Kinase A - serine/threonine-protein Kinase 6 (AurA), AURKA (gene 6790) (O14965 whole entry, looked up): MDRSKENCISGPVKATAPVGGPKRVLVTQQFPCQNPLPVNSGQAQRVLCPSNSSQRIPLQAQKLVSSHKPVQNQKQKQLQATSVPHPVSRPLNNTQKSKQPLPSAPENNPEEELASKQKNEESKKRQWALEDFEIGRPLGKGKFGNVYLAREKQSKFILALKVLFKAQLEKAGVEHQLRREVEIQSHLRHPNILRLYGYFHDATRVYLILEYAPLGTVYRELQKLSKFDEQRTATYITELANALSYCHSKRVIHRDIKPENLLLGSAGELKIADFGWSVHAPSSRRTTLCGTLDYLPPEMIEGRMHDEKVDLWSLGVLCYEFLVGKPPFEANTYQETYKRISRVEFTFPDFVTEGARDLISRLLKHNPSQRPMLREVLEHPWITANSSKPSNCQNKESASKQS
# In short: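 Recombinant human AurA activity read by fluorescence after mobility-shift separation of product from substrate; 1 hour incubation. Chemicals first run in duplicate at 25 uM, then concentration series to 50 uM if over threshold; fitted relative to DMSO.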
# [3] = target: human Beta-secretase (BACE), BACE1 (gene 23621) (UniProt P56817); assay: NVS_ENZ_hBACE: NovaScreen (NVS) Enzymatic Assay for human Beta-secretase (BACE) (AID 2283140);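 further: hits are inhibitors that reduce fluorescent substrate signal versus DMSO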
# Sequence of human Beta-secretase (BACE), BACE1 (gene 23621) (P56817 whole entry, looked up): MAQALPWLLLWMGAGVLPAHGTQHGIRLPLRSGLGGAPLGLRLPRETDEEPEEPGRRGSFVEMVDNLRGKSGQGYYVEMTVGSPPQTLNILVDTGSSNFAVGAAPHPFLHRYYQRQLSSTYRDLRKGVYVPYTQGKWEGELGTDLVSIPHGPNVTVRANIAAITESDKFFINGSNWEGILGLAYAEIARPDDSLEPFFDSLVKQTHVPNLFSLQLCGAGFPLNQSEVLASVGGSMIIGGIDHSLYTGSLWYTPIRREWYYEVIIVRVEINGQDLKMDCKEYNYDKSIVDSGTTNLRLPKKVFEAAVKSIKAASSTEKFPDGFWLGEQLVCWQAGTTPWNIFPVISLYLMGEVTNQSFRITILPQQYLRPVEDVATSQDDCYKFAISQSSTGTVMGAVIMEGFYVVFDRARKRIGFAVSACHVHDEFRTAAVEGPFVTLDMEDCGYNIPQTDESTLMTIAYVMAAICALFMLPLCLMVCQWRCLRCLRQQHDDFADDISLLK
# In short: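 SF9-expressed enzyme, cell-free; fluorescent substrate readout after 1 h. Screened at 25 uM single concentration, duplicate; hits retested in concentration series. Activity relative to DMSO baseline, loss-of-signal.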
# [4] = target: human Caspase 8 (CASP8), CASP8 (gene 841) (UniProt Q14790); assay: NVS_ENZ_hCASP8: NovaScreen (NVS) Enzymatic Assay for human Caspase 8 (CASP8) (AID 2283146)
# Sequence of human Caspase 8 (CASP8), CASP8 (gene 841) (Q14790 whole entry, looked up): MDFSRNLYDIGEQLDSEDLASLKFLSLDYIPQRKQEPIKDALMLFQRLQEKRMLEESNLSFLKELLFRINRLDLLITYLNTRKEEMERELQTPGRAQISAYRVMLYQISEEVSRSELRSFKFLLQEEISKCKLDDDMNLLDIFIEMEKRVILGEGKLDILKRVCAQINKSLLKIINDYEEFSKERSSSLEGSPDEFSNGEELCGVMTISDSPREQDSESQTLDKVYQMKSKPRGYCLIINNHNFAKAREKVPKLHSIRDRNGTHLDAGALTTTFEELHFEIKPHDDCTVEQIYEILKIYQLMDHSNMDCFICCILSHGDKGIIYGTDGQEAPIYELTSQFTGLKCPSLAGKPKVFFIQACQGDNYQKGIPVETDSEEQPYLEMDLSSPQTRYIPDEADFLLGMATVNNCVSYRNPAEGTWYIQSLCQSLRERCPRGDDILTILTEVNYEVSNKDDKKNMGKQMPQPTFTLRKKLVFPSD
# Method: NVS_ENZ_hCASP8 is a biochemical, single-readout assay that uses extracted gene-proteins from E. coli in a cell-free assay. Measurements were taken 1 hour after chemical dosing in a 96-well plate.NVS_ENZ_hCASP8 is one of one assay component(s) measured or calculated from the NVS_ENZ_hCASP8 assay. It is designed to make measurements of enzyme activity, a form of enzyme reporter, as detected with fluorescence intensity signals by Fluorescence technology.Data from the assay component NVS_ENZ_hCASP8 was analyzed into 1 assay endpoint. This assay endpoint, NVS_ENZ_hCASP8, was analyzed in the positive analysis fitting direction relative to DMSO as the negative control and baseline of activity. Using a type of enzyme reporter, loss-of-signal activity can be used to understand changes in the enzymatic activity as they relate to the gene CASP8. Furthermore, this assay endpoint can be referred to as a primary readout, because this assay has produced multiple assay endpoints where this one serves a enzymatic activity function. To generalize the intended target to other relatable targets, this assay endpoint is annotated to the protease intended target family, where the subfamily is cysteine protease.
# Binding assays used specific radioligands (tritiated, iodinated) with non-radioactive competitive displacement ligands in agonist or antagonist protocols (as indicated) and various reference compounds and inhibitors to titrate specific binding to receptors and transporters. Most enzyme assays (CYPs, kinases, phosphatases, proteases, HDACs) used recombinant protein and specific substrates (fluorescence mostly, some colorimetric and radioactive) and inhibitors, followed by a biochemical separation of substrate and product. All assays for the biochemical HTS were initially run in duplicate at a single concentration (10 uM for CYP450 assays and 25 uM for all others). […] Each assay was run with positive and negative controls, and concurrent controls on every plate. The follow-up (secondary) screen tested active chemical-pairs in concentration series, as well as a few additional assays not tested in the primary screen, some selected negative inactives, and several cases re-run in the concentration series for confirmatory purposes.
# [5] = target: human AKT serine/threonine Kinase 2 (AKT2), AKT2 (gene 208) (UniProt P31751); assay: NVS_ENZ_hAKT2: NovaScreen (NVS) Enzymatic Assay for human AKT serine/threonine Kinase 2 (AKT2) (AID 2283141)
# Sequence of human AKT serine/threonine Kinase 2 (AKT2), AKT2 (gene 208) (P31751 whole entry, looked up): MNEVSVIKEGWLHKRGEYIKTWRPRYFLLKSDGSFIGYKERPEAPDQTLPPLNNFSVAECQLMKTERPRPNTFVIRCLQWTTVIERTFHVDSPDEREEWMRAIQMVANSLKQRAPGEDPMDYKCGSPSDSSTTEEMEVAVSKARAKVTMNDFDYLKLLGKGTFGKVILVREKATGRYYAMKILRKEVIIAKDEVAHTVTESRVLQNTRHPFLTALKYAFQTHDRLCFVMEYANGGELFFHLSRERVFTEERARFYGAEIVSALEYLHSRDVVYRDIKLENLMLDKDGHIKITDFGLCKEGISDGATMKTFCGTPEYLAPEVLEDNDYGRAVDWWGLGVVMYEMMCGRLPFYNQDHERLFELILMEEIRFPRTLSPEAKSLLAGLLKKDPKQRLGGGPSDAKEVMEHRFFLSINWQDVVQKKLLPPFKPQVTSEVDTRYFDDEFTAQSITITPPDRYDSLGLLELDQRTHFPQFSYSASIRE
# In short: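 Cell-free fluorescence/electrophoretic mobility shift readout of recombinant human AKT2 activity, 1 h after chemical dosing. Duplicate primary screen at 25 uM, then singleton concentration-response up to 50 uM; loss of signal versus DMSO baseline.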
# [6] = target: human Caspase 5 (CASP5), CASP5 (gene 838) (UniProt P51878); assay: NVS_ENZ_hCASP5: NovaScreen (NVS) Enzymatic Assay for human Caspase 5 (CASP5) (AID 2283137)
# Sequence of human Caspase 5 (CASP5), CASP5 (gene 838) (P51878 whole entry, looked up): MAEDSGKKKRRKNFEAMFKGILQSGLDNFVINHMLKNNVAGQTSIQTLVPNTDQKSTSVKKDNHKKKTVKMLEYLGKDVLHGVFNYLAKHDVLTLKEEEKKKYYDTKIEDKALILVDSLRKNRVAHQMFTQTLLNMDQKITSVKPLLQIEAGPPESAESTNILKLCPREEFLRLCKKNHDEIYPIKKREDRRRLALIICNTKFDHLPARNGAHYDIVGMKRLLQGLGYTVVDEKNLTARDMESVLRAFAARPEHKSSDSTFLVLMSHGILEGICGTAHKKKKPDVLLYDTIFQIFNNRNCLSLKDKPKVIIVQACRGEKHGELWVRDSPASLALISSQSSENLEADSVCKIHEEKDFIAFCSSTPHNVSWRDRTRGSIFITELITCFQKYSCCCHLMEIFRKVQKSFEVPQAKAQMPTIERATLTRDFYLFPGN
# In short: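 Fluorescent substrate readout of CASP5 activity (loss-of-signal), measured 2 h post-dose. Protein expressed in E. coli. Primary screen duplicate at 25 uM; actives meeting threshold (e.g., 30% inhibition) rerun singleton, max 50 uM.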
# [7] = target: human Caspase 4 (CASP4), CASP4 (gene 837) (UniProt P49662); assay: NVS_ENZ_hCASP4: NovaScreen (NVS) Enzymatic Assay for human Caspase 4 (CASP4) (AID 2283143)
# Sequence of human Caspase 4 (CASP4), CASP4 (gene 837) (P49662 whole entry, looked up): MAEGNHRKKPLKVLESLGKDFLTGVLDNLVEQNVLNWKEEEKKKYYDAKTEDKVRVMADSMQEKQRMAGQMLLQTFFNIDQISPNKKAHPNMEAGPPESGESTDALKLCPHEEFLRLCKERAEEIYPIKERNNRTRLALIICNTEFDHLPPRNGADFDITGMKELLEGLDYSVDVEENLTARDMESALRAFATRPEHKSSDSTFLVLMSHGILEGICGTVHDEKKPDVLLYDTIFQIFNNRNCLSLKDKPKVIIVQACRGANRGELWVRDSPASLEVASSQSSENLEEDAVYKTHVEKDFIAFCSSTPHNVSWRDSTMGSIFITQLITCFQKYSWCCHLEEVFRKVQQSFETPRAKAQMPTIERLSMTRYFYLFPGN
# In short: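 Compounds were first tested in duplicate at 25 uM, and hits were titrated singly to a 50 uM maximum. Recombinant protease from E. coli was read by fluorescence 2 h post-dose, and activity loss was fitted against the DMSO baseline.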
# [8] = target: human AKT serine/threonine Kinase 1 (AKT1), AKT1 (gene 207) (UniProt P31749); assay: NVS_ENZ_hAKT1: NovaScreen (NVS) Enzymatic Assay for human AKT serine/threonine Kinase 1 (AKT1) (AID 2283138)
# Sequence of human AKT serine/threonine Kinase 1 (AKT1), AKT1 (gene 207) (P31749 whole entry, looked up): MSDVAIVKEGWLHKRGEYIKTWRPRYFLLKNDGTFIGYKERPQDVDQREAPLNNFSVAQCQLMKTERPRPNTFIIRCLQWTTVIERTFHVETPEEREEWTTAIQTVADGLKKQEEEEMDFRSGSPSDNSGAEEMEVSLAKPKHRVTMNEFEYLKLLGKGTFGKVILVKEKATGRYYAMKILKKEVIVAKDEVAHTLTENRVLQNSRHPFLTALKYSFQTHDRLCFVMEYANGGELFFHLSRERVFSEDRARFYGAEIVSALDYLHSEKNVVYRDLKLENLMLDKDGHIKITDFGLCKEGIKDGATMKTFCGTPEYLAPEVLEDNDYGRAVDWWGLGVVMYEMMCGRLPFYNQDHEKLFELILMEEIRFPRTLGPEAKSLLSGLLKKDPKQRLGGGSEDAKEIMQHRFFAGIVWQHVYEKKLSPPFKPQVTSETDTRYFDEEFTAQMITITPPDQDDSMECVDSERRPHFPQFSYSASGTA
# In short: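 Fluorescence and mobility-shift readout of kinase activity, taken 1 h post-dosing in a cell-free format with recombinant protein. Primary screen at 25 uM in duplicate; hits (e.g. 30% inhibition) retested in concentration series topping at 50 uM.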
# CDK2 (gene 1017) = CDK2 (gene 1017) (UniProt P24941); assay: NVS_ENZ_hCDK2: NovaScreen (NVS) Enzymatic Assay for human Cyclin-Cependent Kinase 2 (CDK2) (AID 2283144)
# Method: NVS_ENZ_hCDK2 is a biochemical, single-readout assay that uses extracted gene-proteins in a cell-free assay. Measurements were taken 1 hour after chemical dosing in a 384-well plate.NVS_ENZ_hCDK2 is one of one assay component(s) measured or calculated from the NVS_ENZ_hCDK2 assay. It is designed to make measurements of enzyme activity, a form of enzyme reporter, as detected with fluorescence intensity signals by Fluorescence and electrophoretic mobility shift technology.Data from the assay component NVS_ENZ_hCDK2 was analyzed into 1 assay endpoint. This assay endpoint, NVS_ENZ_hCDK2, was analyzed in the positive analysis fitting direction relative to DMSO as the negative control and baseline of activity. Using a type of enzyme reporter, loss-of-signal activity can be used to understand changes in the enzymatic activity as they relate to the gene CDK2. Furthermore, this assay endpoint can be referred to as a primary readout, because this assay has produced multiple assay endpoints where this one serves a enzymatic activity function. To generalize the intended target to other relatable targets, this assay endpoint is annotated to the kinase intended target family, where the subfamily is serine/threonine kinase. […]
# Caspase-3 (Homo sapiens) = Caspase-3 (Homo sapiens) (UniProt P42574); assay: NVS_ENZ_hCASP3: NovaScreen (NVS) Enzymatic Assay for human Caspase 3 (CASP3) (AID 2283139)
# Sequence of Caspase-3 (Homo sapiens) (P42574 whole entry, looked up): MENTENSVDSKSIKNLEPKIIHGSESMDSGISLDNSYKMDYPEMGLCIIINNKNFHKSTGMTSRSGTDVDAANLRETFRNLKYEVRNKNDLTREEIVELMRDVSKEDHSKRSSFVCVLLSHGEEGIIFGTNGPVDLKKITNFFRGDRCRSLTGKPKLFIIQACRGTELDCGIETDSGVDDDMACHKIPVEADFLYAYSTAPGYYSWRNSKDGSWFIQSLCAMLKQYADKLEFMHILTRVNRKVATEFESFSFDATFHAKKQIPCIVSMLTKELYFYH
# In short: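 Single-concentration screening at 25 uM in duplicate, with concentration-response follow-up to a 50 uM maximum for chemicals passing the threshold. Caspase-3 (human, E. coli-expressed) activity was read as substrate fluorescence after 1 h, with loss of signal relative to DMSO.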
compound,measurement,setting,value
CCN(CC)N=O,outcome,[1],inactive
same,outcome,[2],inactive
CC(C)(C)C(O)(CCc1ccc(Cl)cc1)Cn1cncn1 (configuration not stated),outcome,[2],inactive
O=[N+]([O-])c1ccc(Oc2ccc(Cl)cc2Cl)cc1,outcome,[3],inactive
Nc1ccc([N+](=O)[O-])cc1,outcome,[2],inactive
same,outcome,[4],inactive
c1ccc2c(c1)-c1cccc3cccc-2c13,AC50,[3],1.18 µM (active)
CCCCCCCCn1sccc1=O,outcome,[5],inactive
Cc1ccc(N=C=O)cc1N=C=O,outcome,[6],inactive
same,AC50,[3],8.64 µM (active)
same,outcome,[5],inactive
same,AC50,[7],13.7 µM (active)
CCNS(=O)(=O)C(F)(F)C(F)(F)C(F)(F)C(F)(F)C(F)(F)C(F)(F)C(F)(F)C(F)(F)F,outcome,[1],inactive
same,outcome,[8],inactive
same,AC50,[3],8.43 µM (active)
same,outcome,[5],inactive
same,outcome,CDK2 (gene 1017),inactive
CCCCCCCCOC(=O)c1ccc(C(=O)OCCCCCCCC)c(C(=O)OCCCCCCCC)c1,outcome,Caspase-3 (Homo sapiens),inactive
same,AC50,[3],11.2 µM (active)
Oc1ccc2ccc3cccc4ccc1c2c34,AC50,[6],5.32 µM (active)
same,AC50,[3],8.84 µM (active)
same,AC50,[7],5.26 µM (active)
c1ccc(NNc2ccccc2)cc1,outcome,[8],inactive
same,outcome,[5],inactive
same,outcome,[7],inactive
Cc1cccc(N)c1N,outcome,[6],inactive
same,outcome,[7],inactive
Nc1ccc(N=Nc2ccccc2)cc1,outcome,[7],inactive
same,outcome,[4],inactive
COC(=O)c1ccccc1N,AC50,[4],11.1 µM (active)
Nc1ccc(Cl)cc1N,outcome,[6],inactive
same,AC50,Caspase-3 (Homo sapiens),4.4 µM (active)
same,AC50,[3],2.52 µM (active)
Cc1ccc(N)c(N)c1,outcome,[3],inactive
same,outcome,[5],inactive
CCCSC(=O)N(CCC)CCC,outcome,Caspase-3 (Homo sapiens),inactive
O=P(OCCCl)(OCCCl)OCCCl,outcome,[8],inactive
same,outcome,[5],inactive
Clc1ccc(Cl)c(Cl)c1,outcome,[8],inactive
same,outcome,[4],inactive
CN(C)C(=O)Nc1ccc(Cl)cc1,outcome,[5],inactive
ClCCOCCCl,outcome,[2],inactive
O=C1CCCO1,outcome,[5],inactive
C[C@]12C=CC3=C4CCC(=O)C=C4CC[C@H]3[C@@H]1CC[C@@H]2O,AC50,[2],35.3 µM (active)
O=C(O)C1C2CCC(O2)C1C(=O)O (configuration not stated),outcome,[5],inactive
C[N+](C)(C)CC1CO1 (configuration not stated),outcome,[5],inactive
Cc1cc(N=Nc2ccccc2C)ccc1N,AC50,[3],25 µM (active)
CN(C)[C@@H]1C(=O)C(C(N)=O)=C(O)[C@@]2(O)C(=O)C3=C(O)c4c(O)cccc4[C@@](C)(O)[C@H]3C[C@@H]12,AC50,[6],10.9 µM (active)
same,outcome,[3],inactive
CC(C)N(Cc1ccccc1)C(=O)C(C)(C)C,outcome,[8],inactive
COc1cc(C=O)cc2c1[C@H](COC(N)=O)[C@]1(OC(C)=O)ON2C[C@H]2[C@@H]1N2C(C)=O,outcome,[2],inactive
same,outcome,CDK2 (gene 1017),inactive
CCCCCOC(=O)c1ccccc1C(=O)OCCCCC,AC50,[3],11.5 µM (active)
c1ccc(C2CO2)cc1 (configuration not stated),outcome,[6],inactive
CC(C)(O)c1cnn2c(-c3ccc(F)c(-c4c(F)cccc4C#N)c3)cnc2n1,AC50,[3],5.34 µM (active)
CCC[CH2][Sn]([Cl])([CH2]CCC)[CH2]CCC,AC50,[3],4.02 µM (active)
same,outcome,[5],inactive
